In PubChem BioAssay (NCATS):
Inconclusive results are not listed. Where a call stands in place of a potency, no number is given. Active and inactive are the calls of the source. Calls come from the whole dose curve.

Assay: Cytotoxicity counterscreen for inhibitors of SARS-CoV-2 cell entry (AID 1645845); note: nearly all actives have a fitted effect of over 50% in size
Conditions: cell viability (SARS-CoV-2 entry assay cells); series mostly up to 57.1 µM
Excerpt: Assay Provider: Wei Zheng, Ph.D.
National Center for Advancing Translational Sciences, National Institute of Health, Rockville, MD.
SARS-CoV-2 spike protein, within the viral envelope, mediates viral attachment and infection of host cells. The SARS-CoV-2 spike protein specifically binds to the host receptor ACE2 (Angiotensin-converting enzyme 2). This interaction promotes endocytosis of the viral particle, additional events lead to viral-host cell membrane fusion and release of the viral contents, allowing viral replication.
While SARS-CoV-2 requires BSL-3 facilities for live virus work, pseudo-typed partices (PP) that incorporate SARS-CoV-2 spike proteins without replication elements could facilitate studies on viral entry mechanisms in a BSL-2 setting. This PP cell entry assay could also enable screening of small molecule compound libraries in BSL-2 setting to identify inhibitors of SARS-CoV-2 cell entry. To eliminate false positive compounds, ATP content cytotoxicity assay was screened in the same cell line.
SEQUENCE No. (e.g., 1, 2, 3, etc.); […] (e.g., Cells, Incubation, Reagent, etc.); VALUE and DESCRIPTION.
1. Cells. Seed 1500 HEK293-ACE2 cells (Expi293F with stable expression of human ACE2) in 2 uL/well media (DMEM, 10% FBS, 1x L-glutamine, 1x Pen/Strep, 1 ug/ml puromycin) in white 1536-well assay plates (Greiner #782073).
2. Incubation. Incubate at 37 C with 5% CO2 overnight (~16 h).
3. Compounds. Dispense 23 nL/well compounds in DMSO via pin transfer.
4. Incubation. Incubate for 1 h at 37C 5% CO2.
5. Reagent. Dispense 2 uL/well of media (DMEM, 10% FBS, 1x L-glutamine, 1x Pen/Strep, 1 ug/ml puromycin).
6. Incubation. Incubate at for 48h at 37C 5% CO2
7. Reagent. Dispense 4 uL/well of ATPLite 1step luminescence assay reagent (PerkinElmer #6016739).
8. Incubation. Incubate for 15 min at room temperature.
9. Detection. Read luminescence signal (Viewlux plate reader, PerkinElmer). Data was normalized with wells containing cells as 100%, and wells without cells (media only control) as 0%.

Compound	outcome	Potency
NC[C@H]1O[C@H](O[C@H]2[C@H](O[C@@H]3O[C@H](CO)[C@@H](O)[C@H]3O)C(O)[C@H](N)C[C@@H]2N)[C@H](N)[C@@H](O)[C@@H]1O (stereo not given in full)	inactive [at 11.3 µM]	–
CN[C@@H]1[C@@H](O)[C@@H](O[C@@H]2[C@H](O)[C@H](O[C@H]3OC(CN)=CC[C@H]3N)[C@@H](N)C[C@H]2N)OCC1(C)O (stereo not given in full)	–	inactive
Cc1cc(NS(=O)(=O)c2ccc(N)cc2)no1	–	inactive
CCN1C(=O)NC(c2ccccc2)C1=O (stereo not given)	–	inactive
COc1cc(C)nc(-n2nc(C)cc2OC)n1	–	inactive
NS(=O)(=O)c1cc(Cl)c(Cl)c(S(N)(=O)=O)c1	–	inactive
CCCCCCCC(=O)OCC(COC(=O)CCCCCCC)OC(=O)CCCCCCC	–	inactive
CC(=O)N(CC(O)CO)c1c(I)c(C(=O)NCC(O)CO)c(I)c(C(=O)NCC(O)CO)c1I (stereo not given)	–	inactive
COc1cc(C)c(/C=C/C(C)=C/C=C/C(C)=C/C(=O)O)c(C)c1C	–	inactive
CC[N+](CC)(CC)CCOc1cccc(OCC[N+](CC)(CC)CC)c1OCC[N+](CC)(CC)CC	–	inactive
NC(=O)c1cccnc1	–	inactive
O=C(O)CCCCC(=O)O	–	inactive
COc1ccc(C(=O)NCc2ccc(OCCN(C)C)cc2)cc1OC	–	inactive
Cc1ncsc1CCCl	–	inactive
C[C@@H]1CC2=CC(=O)CC[C@@H]2[C@H]2CC[C@@]3(C)[C@@H](CC[C@]3(C)O)[C@@H]21	–	inactive
CC(C)(O/N=C(\C(=O)N[C@@H]1C(=O)N2C(C(=O)[O-])=C(C[n+]3ccccc3)CS[C@H]12)c1csc(N)n1)C(=O)O	–	inactive
CC(C(=O)O)c1cccc(Oc2ccccc2)c1 (stereo not given)	–	inactive
CC(C)OC(=O)OCOP(=O)(CO[C@H](C)Cn1cnc2c(N)ncnc21)OCOC(=O)OC(C)C	–	inactive
CCOC(=O)O[C@]1(C(=O)OCCl)CC[C@H]2[C@@H]3CCC4=CC(=O)C=C[C@]4(C)[C@H]3[C@@H](O)C[C@@]21C	–	inactive
N[C@@H](Cc1cc(I)c(Oc2ccc(O)c(I)c2)c(I)c1)C(=O)O	–	inactive

Compound	outcome	Potency
O=C(O)c1ccccc1Nc1cccc(C(F)(F)F)c1	–	inactive
CC(=O)N(CC(O)CO)c1c(I)c(C(=O)NCCO)c(I)c(C(=O)NCC(O)CO)c1I (stereo not given)	–	inactive
CCC(=O)c1c(O)cc(O)cc1O	–	inactive
CC(C)=CCC1C(=O)N(c2ccccc2)N(c2ccccc2)C1=O	–	inactive
O=C(N[C@H](CO)[C@H](O)c1ccc([N+](=O)[O-])cc1)C(Cl)Cl	–	inactive
CC(=O)Nc1ccc(OC(=O)c2ccccc2OC(C)=O)cc1	–	inactive
Cc1ncc([N+](=O)[O-])n1CC(C)O (stereo not given)	–	inactive
O=C(O)c1cc(=O)[nH]c(=O)[nH]1	–	inactive
Cc1cc(O)c2c(O)c3c(O)cccc3cc2c1	–	inactive
OC[C@H]1O[C@@H](n2cnc3c2NC=NC[C@H]3O)C[C@@H]1O	–	inactive
CCN(CC)C(C)CN1c2ccccc2Sc2ccccc21 (stereo not given)	–	inactive
NC(N)=NC(=O)Cc1c(Cl)cccc1Cl	–	inactive
CC(C)NCC(O)c1ccc(NS(C)(=O)=O)cc1 (stereo not given)	–	inactive
CCOC(=O)CC(SP(=S)(OC)OC)C(=O)OCC (stereo not given)	–	inactive
CCN(CC)CCNC(=O)c1ccc(N)cc1	–	inactive
Cc1cccc(C)c1OCC(=O)N[C@@H](Cc1ccccc1)[C@@H](O)C[C@H](Cc1ccccc1)NC(=O)[C@H](C(C)C)N1CCCNC1=O	–	inactive
COc1ccccc1OCC(O)CO (stereo not given)	–	inactive
CC(O)(P(=O)(O)O)P(=O)(O)O	–	inactive
O=C(O)CCCCCCCC(=O)O	–	inactive
O=[N+]([O-])O[C@H]1CO[C@H]2[C@@H]1OC[C@H]2O[N+](=O)[O-]	–	inactive
